The text below walks through data of PubChem BioAssay (EPA / NIEHS).

A short description of assay [1]: ATG_Ets_CIS: Attagene CIS-FACTORIAL HepG2 Assay for human Erythroblast Transformation Specific (ETS) (AID 2282941). The conditions noted are these: HepG2 ETS cis-reporter transcription, actives raise or lower the signal. The method in brief:
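HepG2 cells transfected with multiple cis-regulated reporter units measuring endogenous ETS-driven transcription, 24 h after dosing. Reporter mRNA quantified by RT-PCR with capillary electrophoresis; bidirectional fit relative to DMSO.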

A short description of assay [2]: ATG_M_06_CIS: Attagene CIS-FACTORIAL HepG2 Assay for M06 Transcription Factor (Internal Marker) (AID 2282950). Particulars: HepG2 Attagene CIS-FACTORIAL M06 internal marker reporter; actives raise or lower the signal. The method in brief:
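Cells (HepG2, transiently carrying cis-driven reporter units) receive chemical for 24 h before RNA isolation. Reporter cDNA is PCR-amplified, FAM-labelled by primer extension, HpaI-digested and sized on a capillary analyser.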

Assay [3] in a line: ATG_TAL_CIS: Attagene CIS-FACTORIAL HepG2 Assay for human TAL Basal Promoter (AID 2282966).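 Further: background control endpoint measuring basal TAL promoter reporter mRNA not a specific factor.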 The conditions noted are these: HepG2 Attagene cis-factorial TAL promoter reporter; actives raise or lower the signal. The essentials: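 Fluorescence of labelled reporter cDNA fragments, resolved by capillary electrophoresis, gave the readout. Human HepG2 liver cells carried transiently transfected cis-element reporter units and were treated for 24 hours; activity was fitted bidirectionally against DMSO.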

Assay [4] is described as follows: BSK_3C_uPAR: BioMAP Diversity Plus: 3C Assay for Urokinase-type plasminogen activator receptor (uPAR) Biomarker Activity (AID 2282998). Particulars: BioMAP 3C HUVEC, uPAR biomarker ELISA; actives raise or lower the signal. The essentials: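 In this endothelial cell-based assay, human umbilical vein primary cells were treated with chemicals and harvested at 24 h. uPAR was quantified using ELISA, with gains or losses fitted relative to DMSO controls.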
A general note: ELISA stands for enzyme-linked immunosorbent assay.

The nature of assay [5]: BSK_3C_VCAM1: BioMAP Diversity Plus: 3C Assay for Vascular cell adhesion molecule 1 (VCAM1) Biomarker Activity (AID 2282999). Particulars: BioMAP 3C HUVEC, VCAM1 ELISA, cytokine-stimulated; actives raise or lower the signal. The method in brief: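 Human umbilical vein endothelial cells (3C system), biomarker read by ELISA 24 h after dosing; bidirectional fit against DMSO baseline. Cytotoxicity tracked by SRB total-protein staining in parallel cultures at biomarker time.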

Assay [6] can be described thus: BSK_4H_Eotaxin3: BioMAP Diversity Plus: 4H Assay for Eotaxin 3 Biomarker Activity (AID 2283000).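 On outcome: CCL26 protein level quantified by ELISA in parallel with SRB cytotoxicity check.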 Particulars: primary human endothelial cells (HUVEC); actives raise or lower the signal. The method in brief:
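Chemicals were added to human umbilical vein endothelium cultures, and Eotaxin-3 was quantified by ELISA at 24 h. Values were derived by bidirectional fitting with DMSO serving as negative control and activity baseline.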

Read-out in assay [7]: Interleukin-1 alpha (IL1a), IL1A (gene 3552)
Nature of the assay: BSK_BE3C_IL1a: BioMAP Diversity Plus: BE3C Assay for Interleukin-1 alpha (IL1a) Biomarker Activity (AID 2283016). Particulars: primary human bronchial epithelial cells; actives raise or lower the signal. The method in brief: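 BE3C primary human bronchial epithelium; cpd 24 h; IL-1a by ELISA; bidirectional fit vs DMSO; parallel SRB (0.1% SRB, 10% TCA fix, 560 nm) for cytotoxicity.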

Read-out in assay [8]: Collagen III, COL3A1 (gene 1281)
Nature of the assay: BSK_hDFCGF_CollagenIII: BioMAP Diversity Plus: hDFCGF Assay for Collagen III Biomarker Activity (AID 2283056). Particulars: primary human foreskin fibroblasts; actives raise or lower the signal. The essentials: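 ELISA read-out of collagen III from human skin fibroblast cultures sampled 24 h post-dosing. Values were derived by bidirectional fitting relative to the DMSO vehicle control.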

Read-out in assay [9]: Epidermal growth factor receptor (EGFR), EGFR (gene 1956)
Nature of the assay: BSK_hDFCGF_EGFR: BioMAP Diversity Plus: hDFCGF Assay for Epidermal growth factor receptor (EGFR) Biomarker Activity (AID 2283057). The conditions noted are these: primary human foreskin fibroblasts; actives raise or lower the signal. The essentials: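 hDFCGF system, primary human foreskin fibroblasts; compound 24 h; EGFR measured by ELISA; DMSO = negative control/baseline; bidirectional fitting.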

Read-out in assay [10]: Vascular cell adhesion molecule 1 (VCAM1), VCAM1 (gene 7412)
Nature of the assay: BSK_hDFCGF_VCAM1: BioMAP Diversity Plus: hDFCGF Assay for Vascular cell adhesion molecule 1 (VCAM1) Biomarker Activity (AID 2283065). Particulars: primary human foreskin fibroblasts; actives raise or lower the signal. The essentials: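 Human foreskin fibroblast primary cells, chemical exposure 24 h; VCAM-1 by ELISA; bidirectional fit, DMSO = negative control/baseline.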

Read-out in assay [11]: Intercellular Adhesion Molecule 1 (ICAM1), ICAM1 (gene 3383)
Nature of the assay: BSK_KF3CT_ICAM1: BioMAP Diversity Plus: KF3CT Assay for Intercellular Adhesion Molecule 1 (ICAM1) Biomarker Activity (AID 2283067). The conditions noted are these: primary human keratinocytes with fibroblasts; actives raise or lower the signal. The essentials:
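ICAM-1 levels are measured by ELISA 24 h after dosing a primary human co-culture of keratinocytes and foreskin fibroblasts. Activity in either direction is fitted relative to DMSO vehicle.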

Read-out in assay [12]: CD40, CD40 (gene 958)
Nature of the assay: BSK_LPS_CD40: BioMAP Diversity Plus: LPS Assay for CD40 Biomarker Activity (AID 2283076). The conditions noted are these: primary human HUVEC with PBMC; actives raise or lower the signal. The method in brief:
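Cells were dosed, incubated 24 h, then assayed for CD40 by ELISA. Gain or loss of signal was analysed relative to DMSO controls. The culture paired human umbilical vein endothelium with peripheral blood mononuclear cells.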

Read-out in assay [13]: E-selectin (Homo sapiens) (UniProt P16581)
Nature of the assay: BSK_LPS_Eselectin: BioMAP Diversity Plus: LPS Assay for Eselectin Biomarker Activity (AID 2283077). Particulars: primary human HUVEC with PBMC; actives raise or lower the signal. The method in brief:
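Primary human vascular co-culture (endothelium plus PBMC) was dosed with chemical, then E-selectin quantified by ELISA at 24 h. Endpoint values derive from bidirectional curve fitting relative to DMSO.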

Read-out in assay [14]: Interleukin-1 alpha (IL1a), IL1A (gene 3552)
Nature of the assay: BSK_LPS_IL1a: BioMAP Diversity Plus: LPS Assay for Interleukin-1 alpha (IL1a) Biomarker Activity (AID 2283080). Particulars: primary human HUVEC with PBMC; actives raise or lower the signal. The essentials:
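ELISA read-out of IL-1 alpha from a human primary vascular co-culture (endothelium plus PBMC) under LPS, sampled 24 hours post-dosing. Activity was fitted in both directions relative to DMSO controls.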

Read-out in assay [15]: Monocyte Chemoattractant Protein-1 (MCP1), CCL2 (gene 6347)
Nature of the assay: BSK_LPS_MCP1: BioMAP Diversity Plus: LPS Assay for Monocyte Chemoattractant Protein-1 (MCP1) Biomarker Activity (AID 2283081).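 On AC50: co-culture stimulated with LPS; secreted MCP-1 protein quantified by ELISA in culture supernatant.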 The conditions noted are these: primary human HUVEC with PBMC; actives raise or lower the signal. The method in brief: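 Human endothelial–PBMC co-cultures were dosed with chemical, then LPS-driven MCP-1 levels were quantified by ELISA at 24 h. Activity in either direction was fitted versus DMSO negative control.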

Assay [16] in a line: BSK_LPS_PGE2: BioMAP Diversity Plus: LPS Assay for Prostaglandin E2 (PGE2) Biomarker Activity (AID 2283082). The conditions noted are these: primary human HUVEC with PBMC; actives raise or lower the signal. The essentials: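 LPS-activated HUVEC/PBMC co-culture; cmpd dosed, 24 h; PGE2 by ELISA; bidirectional fit vs DMSO; SRB (0.1%, TCA-fixed, 560 nm) in parallel plates for overt cytotox.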

Read-out in assay [17]: Macrophage colony-stimulating factor (MCSF), CSF1 (gene 1435)
Nature of the assay: BSK_LPS_MCSF: BioMAP Diversity Plus: LPS Assay for Macrophage colony-stimulating factor (MCSF) Biomarker Activity (AID 2283083). The conditions noted are these: primary human HUVEC with PBMC; actives raise or lower the signal. The method in brief:
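ELISA readout of M-CSF after 24 h compound exposure in a human endothelial/PBMC co-culture. Activity, in either direction, is fitted relative to DMSO vehicle.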

Read-out in assay [18]: CD69, CD69 (gene 969)
Nature of the assay: BSK_SAg_CD69: BioMAP Diversity Plus: SAg Assay for CD69 Biomarker Activity (AID 2283089).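 On AC50: cell surface CD69 protein quantified by ELISA with fluorescence detection.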 Particulars: primary human HUVEC with PBMC; actives raise or lower the signal. The method in brief: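 HUVEC co-cultured with PBMC were dosed with chemical, and CD69 was measured by ELISA with fluorescence read-out 24 h later. Bidirectional curve fitting used DMSO as negative control and activity baseline.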

Assay [19] is described as follows: BSK_SAg_PBMCCytotoxicity: PBMC Cytotoxicity Assessment in the BioMAP Diversity Plus: SAg Assay (AID 2283093).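 Further: PBMC viability measured as Alamar Blue reduction fluorescence at 546/580 nm; fitted both ways against DMSO so a hit may be loss or gain of signal.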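 On AC50: PBMC superantigen activated with SEB plus TSST-1 one hour after compound addition.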 The conditions noted are these: primary human HUVEC with PBMC. The essentials:
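HUVEC/PBMC co-culture; PBMC exposed to chemical 1 h before SEB and TSST-1 activation (20 ng/mL each), incubated 90 h, then Alamar Blue 6 h, fluorescence 546/580 nm. Bidirectional fit versus DMSO baseline.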

Assay [20] in a line: ATG_M_19_TRANS: Attagene TRANS-FACTORIAL HepG2 Assay for M19 Transcription Factor (Internal Marker) (AID 2282974; active means hit-call score of the fitted dose curve at least 0.9, where 1 is the maximum). The conditions noted are these: HepG2 Attagene TRANS-FACTORIAL M19 internal marker reporter. The essentials: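 24 h chemical exposure of transiently transfected HepG2 (MRTU library). RNA → oligo(dT) RT → PCR → 6-FAM labelling → HpaI cut → CE fluorescence. Positive-direction fit vs DMSO baseline; background internal-marker readout.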

Molecules are shown by their SMILES. “And” between values parts separate entries of the source, which are not always exact repeats. Equal values may be shown once. Results filed as inconclusive are left out. More than one record can exist for a structure, and the calls need not agree. The source made the active and inactive calls. How the source made its calls, unless noted: active means hit-call score of the fitted dose curve at least 0.9, where 1 is the maximum; inactive means score below 0.9.

E-selectin (Homo sapiens), sequence (P16581 whole entry, looked up): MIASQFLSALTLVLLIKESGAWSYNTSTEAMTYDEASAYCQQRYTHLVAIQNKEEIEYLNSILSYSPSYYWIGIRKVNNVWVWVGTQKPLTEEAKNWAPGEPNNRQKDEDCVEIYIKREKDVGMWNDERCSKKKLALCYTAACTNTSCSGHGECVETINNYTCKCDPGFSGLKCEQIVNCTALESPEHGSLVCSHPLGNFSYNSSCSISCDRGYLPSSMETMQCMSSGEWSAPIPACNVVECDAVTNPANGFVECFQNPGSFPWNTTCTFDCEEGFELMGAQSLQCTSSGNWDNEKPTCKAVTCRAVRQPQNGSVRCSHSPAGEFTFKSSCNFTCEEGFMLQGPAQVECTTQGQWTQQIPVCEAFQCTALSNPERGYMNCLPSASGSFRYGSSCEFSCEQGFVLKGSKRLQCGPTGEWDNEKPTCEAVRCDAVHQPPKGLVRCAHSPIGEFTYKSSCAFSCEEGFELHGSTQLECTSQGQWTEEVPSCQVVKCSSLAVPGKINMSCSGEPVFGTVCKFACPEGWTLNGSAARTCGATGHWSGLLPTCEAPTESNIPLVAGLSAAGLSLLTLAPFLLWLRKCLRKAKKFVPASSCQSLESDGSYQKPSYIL

As for `CCCCCC[C@@H](O)C/C=C\CCCCCCCC(=O)O`, the molecule was called inactive in assay [1] and in assay [2].
`O=S(=O)(O)c1cccc2ccccc12`: the molecule was called inactive in [1] and in [3].
On to `CC(C)C1OCCN1CCOC(=O)NCCCCCCNC(=O)OCCN1CCOC1C(C)C` (configuration not stated), for which the outcome in [4], in [5], in assay [6], in [7], in assay [8] and in [9] was inactive. Further, the result in assay [10], in assay [11], in [12], in [13], in assay [14] and in assay [15] was inactive. Besides, the outcome in assay [16], in assay [17], in assay [18] and in assay [19] was inactive.
`CC(C)CC(=O)CC(C)C`: the molecule was called inactive in assay [1].
With `CCCCCCOC(=O)CCCCCCCC(=O)OCCCCCC`, the molecule was classed as inactive in assay [2], in assay [3] and in [20].
Turning to `Cc1c(C(N)=O)cc([N+](=O)[O-])cc1[N+](=O)[O-]`, the outcome in [4], in assay [5], in assay [6], in assay [7], in assay [8] and in assay [9] was inactive. The result in [10], in assay [11], in assay [12], in assay [13], in assay [14] and in assay [15] was inactive. Moreover, the result in assay [16], in assay [17], in [18] and in assay [19] was inactive.
As for `COc1cccc(OC)c1C(=O)O`, the call in assay [1], in [2] and in assay [3] was inactive.
Consider `CCO[Si](OCC)(OCC)c1ccccc1`, for which the molecule was classed as inactive in [1], in assay [2] and in [20].
Turning to `COc1c2occc2cc2ccc(=O)oc12`, the result in assay [2] was inactive.
As to `COc1ccc2ccccc2c1`, the molecule was classed as inactive in [1], in assay [2], in assay [3] and in assay [20].
Regarding `CC[N+](CC)(CC(=O)Nc1c(C)cccc1C)Cc1ccccc1`, the molecule was called inactive in assay [1], in assay [2], in assay [3], in assay [20], in assay [4] and in assay [5]. Further, the outcome in [6], in [7], in assay [8], in assay [9], in assay [10] and in [11] was inactive. Moreover, the outcome in [12], in assay [13], in [14], in [15], in [16] and in [17] was inactive. Moreover, the result in [18] and in assay [19] was inactive.
With `CCCCC(CC)COC(=O)C=Cc1ccc(OC)cc1` (configuration not stated), the AC50 (usually the concentration giving half of the maximal activity seen) in assay [4] is 35.3 µM (active) and 26.2 µM (active); in assay [6] it was 24.2 µM (active) and 18.9 µM (active); in assay [8], 9.77 µM (active) and 7.79 µM (active); in [12], 20 µM (active); in assay [13], 13.2 µM (active); in [15], 32.3 µM (active). For the same molecule, the AC50 in assay [17] was 32 µM (active) and 14.8 µM (active); in assay [18], 26.3 µM (active) and 18.6 µM (active); in [19] it was 36.1 µM (active). The outcome in assay [5], in assay [7], in [9], in assay [10], in assay [11] and in assay [12] was inactive. The outcome in assay [13], in [14], in [15], in [16] and in assay [19] was inactive.
With `C=CCOCC(CC)(CO)COCC=C`, the molecule was called inactive in assay [2], in assay [3] and in assay [20].
`C1CN(CCOCCN2CCOCC2)CCO1`: the result in assay [4], in assay [5], in assay [6], in assay [7], in assay [8] and in assay [9] was inactive. Also, the outcome in assay [10], in assay [11], in assay [12], in [13], in assay [14] and in [15] was inactive. The result in assay [16], in assay [17], in assay [18] and in [19] was inactive.
With `CC/C=C\CCO`, the call in assay [1] and in assay [20] was inactive.
